Hit rate of the full screen: of about 48,000 compounds, about 13,000 (27%) showed an effect of 50% or more. The list shows a part of the results.
These compounds were tested on Wolbachia pipientis (assay: Anti-Wolbachia Cell-Based Screen). Settings: 5 µM.
Type: functional
Parameters: scale not given: in the data most compounds retested in dose-response had high values

Compound	Percent Effect
CCn1c(N)nc2cc(C(=O)NCCc3ccccc3C)cnc21	-8.06%
Cc1cc(C)n(C2CCN(C(=O)CN3C(=O)CSc4ccccc43)C2)n1 (stereo unspecified)	-2.821%
CNC(=O)c1ccc(CN(C)C(=O)Nc2nnc(C(C)C)s2)cc1	109.8%
CCc1cnc(C)nc1NCCSc1nnc(C)n1CC	-6.357%
COc1cc(OC)cc(C2NC(=O)CN2Cc2ccc(Br)cc2)c1 (stereo unspecified)	85.78%
Cn1ccc2c(C(=O)NCCCS(C)(=O)=O)cccc21	-9.064%
CNc1cccc(C2CCCN(C(=O)c3cnccn3)C2)n1 (stereo unspecified)	101.6%
CC(C#N)CNS(=O)(=O)c1ccc(F)c(Br)c1 (stereo unspecified)	-7.227%
CN(Cc1ccsc1)C(=O)Nc1cccnc1N1CCCC1	3.447%
Cc1ncc2c(n1)CN(CCCc1nc3ccccc3o1)CC2	-1.914%
O=C(C1CC1)N1Cc2[nH]nc(COCc3cccnc3)c2C1.O=C(O)C(F)(F)F.O=C(O)C(F)(F)F	96.05%
Cc1cccc(N2Cc3nc(=O)[nH]n3C2=O)c1	2.871%
CS(=O)(=O)NC1CCN(C(=O)COCc2ccccc2)CC1	-3.192%
Cc1ccc(C2CSCCN2C(=O)c2ccc(C(N)=O)cc2)o1 (stereo unspecified)	-7.519%
COC(=O)c1cccc(S(=O)(=O)NC(=O)c2cccc(OC)c2OC)c1	4.901%
CC(=O)N1CCCC1c1ccc(C(=O)N2CCOCC2)s1 (stereo unspecified)	-4.925%
CC(C)c1cc(NCC(C)N2CCCC2)n2nccc2n1 (stereo unspecified)	-22.52%
COc1ccccc1CN(CCCn1ccnc1)CC1CCOC1.O=C(O)CC(O)(CC(=O)O)C(=O)O (stereo unspecified)	173.3%
CN1CCN(Cc2noc(-c3cc(-c4ccccc4F)n[nH]3)n2)CC1	-9.744%
CCN(CC)C(CNC(=O)c1c(C)noc1C(C)C)c1ccsc1 (stereo unspecified)	108.9%
CCCC(NC(=O)c1cnccn1)c1nnc2ccccn12 (stereo unspecified)	41.87%
Cc1ccc(C(NC(=O)Cn2cc(C3CC3)nn2)C2CC2)cc1 (stereo unspecified)	-17.63%
O[C@@H]1C[C@@H](c2nc(-c3ccc(OC(F)(F)F)cc3)no2)N(CC2CC2)C1	9.042%
Cc1ncc2c(n1)CN(CC(=O)Nc1cc(C)on1)CC2	138%
COCCCSc1ccc(NC(=O)Nc2cn[nH]c2)cc1	3.134%
Cc1ncsc1C(=O)NCc1cccnc1N(C)CCc1ccccn1	6.517%

Compound	Percent Effect
CCN(CC)c1ccc(CNC(=O)C2(C)CCOCC2)cc1F	25.87%
Cn1cc(S(=O)(=O)NC(=O)C2(c3cccc(Cl)c3)CC2)cn1	9.889%
CC(C)c1nc2n(n1)CC(NCc1nnc(-c3ccco3)o1)CC2 (stereo unspecified)	-6.468%
CCCn1ncc(C(=O)NC(C)c2c(C)nn(CC)c2C)c1C (stereo unspecified)	101.8%
Cc1cc(C2CCC2)nc(N(C)Cc2cnccn2)n1	-5.292%
COc1ccc2c(c1)OCC(CNC(=O)c1ccc(=O)n(C)c1)C2 (stereo unspecified)	0.3526%
CC1=C[C@@H](CN2CCOCC2)[C@H](C(C)C)C[C@H]1Cc1nnc(C)o1	-6.193%
CCC(=O)N1CCC2(COCc3c(C)nc(N(C)C)nc32)C1 (stereo unspecified)	5.169%
CN1CC(C(=O)NCc2cccnc2-n2cccn2)CC1=O (stereo unspecified)	63.73%
CC(C)N1CCC(N2CCOC3(CCCC3)C2)C1=O (stereo unspecified)	10.32%
O=C(NCC1CCOC1)c1cc(-c2ccc(F)cc2)[nH]n1 (stereo unspecified)	-3.417%
CN1CC(c2ccccc2)CC2(CCN(CC(=O)N(C)C)CC2)C1 (stereo unspecified)	-1.357%
Cc1nc([C@@H]2C[C@@H]3CCN(C(=O)c4occc4C)C[C@H]3O2)no1	-8.664%
O=C(NCc1ccccc1)NCC1CCN(Cc2ccsc2)CC1	116.2%
CC(C)N1C[C@H](NC(=O)c2coc(COc3cccc(F)c3)n2)[C@@H](O)C1	0.03825%
COCC(=O)N1CCN(C(=O)Cc2cccs2)[C@H]2CS(=O)(=O)C[C@H]21	102.4%
CC(C)c1ccc(/C=C/CC(=O)NC2CCN(C(N)=O)CC2)cc1	-28.76%
CC(=O)N1CCC(N2C[C@@H](F)[C@@H](OCc3nc4ncccc4[nH]3)C2)CC1	-11.9%
CCN1Cc2nc(OC)c(CNC(=O)CCC3CCCC3)cc2C1=O	102.4%
COc1ccc([C@@H]2CN(C(=O)Cc3cccs3)C[C@H]2NC(C)=O)cc1	1.079%
Cc1nc2ccccc2nc1NCc1cccc(OCC2CCCO2)c1 (stereo unspecified)	113.3%
Cc1nsc(NC(=O)NC2(CN3CCCCC3)CCCCC2)n1	1.448%
N#Cc1ccc(N2CCCN(CCCn3cncn3)CC2)cc1	-1.933%
COCC(C)NC(=O)c1nnn(-c2ccc(F)cc2)n1 (stereo unspecified)	-1.834%
CS(=O)(=O)c1ccc(OCCNCc2ccc(F)cc2F)cc1	-10.65%
CCOCCn1c(=O)[nH]c2cc(C(=O)N(C)Cc3nc(C)cs3)ccc21	-23.7%

Compound	Percent Effect
Cc1ccsc1C(=O)N1CCC2(CC(N(C)c3ccncn3)C2)C1 (stereo unspecified)	125%
COC(=O)CNC(=O)CSCc1nc(O)c2cc(C(C)C)sc2n1	2.369%
Cc1ccc(C(=O)NCCS(=O)(=O)Cc2ccccc2)c(=O)[nH]1	-6.765%
CN(C)Cc1csc(-c2nccn2CCc2cccnc2)c1	-6.294%
CNCCNc1ccc(-c2nc(-c3cccc(OC)c3OC)no2)cn1	-9.505%
COCc1nn(CC2CC2)c2c1CN(Cc1cccs1)CC2.O=C(O)C(F)(F)F	-6.214%
CC(C)(O)c1cc(CC2(NCc3ccccc3Cl)COC2)no1	-20.02%
C=Cc1ccc(C(=O)N2CCCC(Nc3ccc(OC)cc3)C2)cc1 (stereo unspecified)	13.35%
O=C(NCCN1CCNC1=O)c1cc(-c2ccc(O)cc2)n[nH]1	6.287%
O=C(CCCn1cncn1)NC1(c2ccc(Cl)cc2)CCC1	-16.99%
CCOC1CC2(CCN(Cc3nccn3C)CC2)C1.O=C(O)C(F)(F)F	2.92%
O=C(NCCc1cccs1)NC1CCN(c2ncccn2)CC1	110.6%
Cc1cccc(C)c1Oc1ncccc1CNC(=O)C1COC(=O)N1 (stereo unspecified)	89.56%
COCC(C)NC(=O)N(C)Cc1cc(C)on1 (stereo unspecified)	-2.25%
CCc1ncc(CN(C)C2CCN(C(C)C)CC2)cn1.O=C(O)CC(O)(CC(=O)O)C(=O)O	161.6%
Cn1ccnc1CN1C(=O)CO[C@H]2CN(Cc3ccc(F)c(F)c3)C[C@H]21	5.068%
Cc1noc(C(C)C)c1C(=O)NCc1cccc(N(C)C)c1	-0.3759%
O=C(NC[C@H]1OC[C@@H]2CCN(Cc3ccco3)C[C@@H]21)c1ccnnc1.O=C(O)C(F)(F)F	121%
Cc1ccc(O[C@@H]2C[C@H]3CN(Cc4nccn4C)CCN3C2)cc1.O=C(O)C(F)(F)F.O=C(O)C(F)(F)F	-3.373%
O=C(O)C(F)(F)F.O=C(c1ccccc1)N1CCC[C@]2(C[C@@H](OCc3ccncc3)CO2)C1	6.805%
CCc1noc(CNc2cccc(C(=O)N3CCSCC3)c2)n1	10.06%
CN(C(=O)Nc1cccc(C#N)c1)C1CCN(c2ccccn2)CC1	-13.99%
CN(C)c1ccc(CC2COCCN(Cc3nccn3C)C2)nn1 (stereo unspecified)	107.3%
Cc1cc(=O)[nH]c(-n2nc(C)c(CCC(=O)Nc3nc(C)cs3)c2C)n1	139.8%
O=C(O)C(c1ccc2c(c1)OCO2)N1CCCC1 (stereo unspecified)	-31.26%
Cc1cc(C)nc(NCCSc2cnn[nH]2)n1	5.167%

Compound	Percent Effect
COCc1ccc(C(=O)N2CC[C@H](O)[C@@H](n3ccnc3)CC2)cc1	113.2%
COCCNC(=O)Cn1c(-c2ccco2)cc2cccnc21	97.97%
CC(=O)NCCCOc1c(C)cccc1Cl	-7.084%
CC(CCN(C)C)NC(=O)N1CCSC(C)(C)C1 (stereo unspecified)	-16.4%
O=C(O)CN1CCC(c2ccccc2)CC1	-2.297%
Fc1ccc(CN2CC[C@H]3O[C@@H](COCc4cccnc4)CC[C@H]32)cc1.O=C(O)C(F)(F)F.O=C(O)C(F)(F)F	0.3958%
CN(CCc1ccccc1)Cc1nc(Cc2cccc(F)c2)no1	-15.79%
Clc1ccccc1C1(c2ccnc(-c3ncccn3)n2)CCNCC1	-1.363%
Cn1cccc1C(=O)N1CCC2(CC1)CC(N1CCOCC1)C2.O=C(O)C(F)(F)F	103.3%
O=C1CC(c2ccsc2)c2sc(C(=O)O)c(-c3ccccc3)c2N1 (stereo unspecified)	15.35%
Cc1ncc(CN(C)C2CCCN(c3cccnn3)C2)s1 (stereo unspecified)	87.88%
Cc1nc(C(C)C)sc1C(=O)N(C)Cc1nc(-c2ccccn2)no1	-7.076%
Cc1ccc(-c2ccnc(N3CCC4(CC3)CNC(=O)C4)n2)c(C)n1	-12.24%
Clc1cccnc1N1CCC(NCc2cccc3cn[nH]c23)C1 (stereo unspecified)	0.5809%
COc1cc(C2(C(=O)NCC(=O)NC3CC3)CC2)ccc1C	9.021%
COc1ccc2c(c1)CN(CC(=O)NC1CCCC1)CC2	115.8%
CCN(C(=O)CN1CCCC1c1cc(C)no1)c1ccccc1C (stereo unspecified)	-1.91%
O=C1NCCO[C@H]2CN(C(=O)CC3Cc4ccccc4C3)CC[C@@H]12	-17.08%
CN1CCN(C(=O)C2CC=CC2)c2ccccc21	-33.89%
Cc1ccc(CN2C[C@@H](C(=O)O)[C@H](c3cccnc3)C2)s1	-1.112%
Cn1nc2c(cc1=O)CN(CC(=O)NC1CCCCNC1=O)CC2 (stereo unspecified)	4.736%
O=C(O)C(F)(F)F.O=C(O)C(F)(F)F.c1cnc(N2CCOCC3(CCCN(CC4CC4)C3)C2)cn1 (stereo unspecified)	-18.67%
CC1CN(C(=O)NCc2ccn(C)c2)CCN1CC(F)(F)F (stereo unspecified)	-7.034%

Reference: ChEMBL document CHEMBL3988442, “University of Dundee, Small-Polar-MMV Screening Library” (2021)
